The source of these data is ChEMBL document CHEMBL3988442, “University of Dundee, Small-Polar-MMV Screening Library” (2021).

Out of some 48,000 compounds screened, about 13,000 (27%) showed an effect of 50% or more. The list shows a part of the results.

This assay has as its system Wolbachia pipientis. The assay is described as follows: Anti-Wolbachia Cell-Based Screen. The assay is classed as functional. Details: scale not given: in the data most compounds retested in dose-response had high values. Particulars: 5 µM.
On to `O=C([C@H]1CCS(=O)(=O)[C@@H]2CN(Cc3ccc(F)cc3)C[C@H]12)N1CCCC1`, for which the “Percent Effect” value is listed as -0.8548%.
In the case of `CCCc1nc(C(=O)N2CCN(S(=O)(=O)CC)CC2)cs1`, the “Percent Effect” value is given as 13.9%.
On to `CC(=O)c1cccc(S(=O)(=O)N2CCC(c3n[nH]c(C)n3)CC2)c1`, for which the “Percent Effect” value was -14.04%.
Turning to `CCOc1ncccc1NC(=O)N1CCOCC1C` (configuration not stated), the “Percent Effect” value was -9.997%.
Then `CCn1nc(C)cc1C(=O)NCc1nc(C)no1`, with 111.2%.
As for `Cc1cccc(CC2COCCN(Cc3nccn3C)C2)n1` (configuration not stated), the “Percent Effect” value amounted to 119.1%.
`O=C(N[C@H]1CCCC[C@@H]1O)c1cccc(-c2nc3ccccc3[nH]2)c1`: the “Percent Effect” value is 102.7%.
As for `CCc1nc(CNc2cc(Cl)ccc2OCC2CCCO2)no1` (configuration not stated), the figure is -12.87%.
As for `O=C(c1noc2c1CCCC2)N1CCCC(c2nccs2)C1` (configuration not stated), the figure is 6.202%.
As for `Cc1[nH]nc2ncc(C(=O)N3CCN(CC(C)C)CC3)cc12`, the figure is 0.1242%; as for `CC(Cn1ccnc1)NC(=O)C1(c2ccc3c(c2)OCCO3)CCCC1` (configuration not stated), 6.008%.
For the molecule `c1ccc(CSc2nnc(C3CC3)s2)nc1`, the “Percent Effect” value is given as -7.286%.
As for `NC(=O)CCN1C(=O)CC(Cc2ccc(F)cc2)C1=O` (configuration not stated), the figure is 3.459%; as for `Cc1cc(C)c(CNC(=O)N2CCC(N3CCNC3=O)CC2)c(=O)[nH]1`, -7.993%; as for `Cc1ccc(CNCC2CCc3nnc(C(C)C)n3C2)s1` (configuration not stated), -11.01%.
As for `CCc1ccccc1-n1cc(O)c(C(=O)N2CCCCC2)n1`, the figure is -6.715%; as for `Cc1nn(C)c(C)c1CN(C)c1nc(C2CC2)nc2c(C)nn(C)c12`, 9.92%; as for `Cc1ccc(CN2CC[C@@H](NS(C)(=O)=O)[C@@H]2Cc2ccncc2)o1.O=C(O)C(F)(F)F.O=C(O)C(F)(F)F`, 0.02145%.
As for `Cc1cc(C)nc(N2CCCC(c3cccc(-n4ccnc4)n3)C2)n1` (configuration not stated), the figure is 122.3%.
As for `COCC(=O)Nc1ccc(-c2noc([C@@H]3CCCN3C(C)C)n2)cn1`, the “Percent Effect” value turned out to be 57.87%.
As for `Cc1ccc(Cl)c2ccc(NC(CO)CO)nc12`, the figure is -18.64%.
Take `CC(=O)N1CCN(Cc2c(C)sc3ccccc23)CC(O)C1` (configuration not stated): the “Percent Effect” value is listed as -5.1%.
Consider `O=C1NC(c2ccccc2)=N[C@@]12CC[C@@H]1CN(Cc3ccco3)C[C@@H]12`, for which the “Percent Effect” value is 9.656%.
Then `COc1ncccc1CNCc1c(C(C)C)nn(C)c1Cl`, with -10.74%.
On to `O=C(c1cnccn1)N1CC[C@H]2[C@@H]1CCC(=O)N2c1cccnc1`, for which the “Percent Effect” value is -6.797%.
Then `N#Cc1cccc(CNC(=O)NC2CCN(CC(F)F)CC2)c1`, with -0.5422%; and `O=C(NCc1ccco1)[C@@]12CCO[C@@H]1CCN(Cc1ccccn1)C2.O=C(O)C(F)(F)F.O=C(O)C(F)(F)F`, with -8.079%; and `CS(=O)(=O)c1cccc(Cl)c1C(=O)NCCN1C(=O)CCC1=O`, with -4.304%.
As for `O=C(NCC1CC1)C1CN(C(=O)Cc2cccs2)CC12CCOCC2` (configuration not stated), the figure is 5.816%; as for `Cc1nn(C)cc1-c1cc(-c2cn(C)nc2C)n(CC(=O)NC2CC2)n1`, 89.98%.
Then `O=C(c1ccccc1-n1cccn1)N1CCCN(c2cccnn2)CC1`, with -6.198%.
Turning to `O=C(c1ccco1)N1CCOCC2(C1)CN(c1ccoc1)C(=O)CO2` (configuration not stated), the “Percent Effect” value was 100.8%.
Then `CCCOc1cc(C)ccc1NC(=O)NCCC(=O)N(C)C`, with -7.738%.
As for `COCCC1(CNC(=O)NCC2CCCN(C)C2)CCCC1` (configuration not stated), the figure is 2.707%; as for `CC(C)(C)n1ncc(NCc2ccccc2)c(Cl)c1=O`, -16.67%; as for `c1coc(-c2noc(CN3CCC(c4ccn[nH]4)CC3)n2)c1`, 3.524%.
As to `O=C(c1cnc(O)c(Cl)c1)N1CCCC(c2nccs2)C1` (configuration not stated), the “Percent Effect” value is 105%.
Then `COC(=O)NCC(=O)N(C)Cc1csc(C)n1`, with 0.6719%; and `O=C(c1cccn1Cc1cccs1)N1CCN2CCCCC2C1` (configuration not stated), with 106.1%.
For the molecule `Cc1cc(C)nc(N2CCC(c3ccnc(N(C)C)n3)CC2)n1`, the “Percent Effect” value came to 86.89%.
As for `Cc1nsc(NC2CCN(c3ccccc3OC(F)F)C2=O)n1` (configuration not stated), the figure is -11.3%; as for `O=C(O)C(F)(F)F.c1cnc(N2CCCn3nnc(COCC4CC4)c3C2)nc1`, -15.27%.
As for `CC(O)Cc1cn(CC2CCN(C3CCSCC3)CC2)nn1` (configuration not stated), the figure is -14.87%; as for `Cc1nc(CN2CCC23CCN(Cc2ccoc2)CC3)cs1`, 97.06%; as for `COCC1c2c(cnn2CC2CC2)CCN1Cc1cccs1.O=C(O)C(F)(F)F.O=C(O)C(F)(F)F` (configuration not stated), -10.1%.
As for `O=C(c1ccsc1)N1CCc2nnc(COc3cncnc3)n2CC1`, the figure is -11%; as for `Cc1cnn(CC2CCCN2C(=O)CCc2ccncc2)c1` (configuration not stated), 138.1%.
For `C=C(C)CN1CCC(NC(=O)NCCc2ccc(N(C)C)cc2)CC1`, the “Percent Effect” value is given as -10.94%.
Consider `Cc1cc(CNC(=O)c2ccc(C(C)N3CCCCC3)o2)[nH]n1` (configuration not stated), for which the “Percent Effect” value was -3.545%.
Then `Cc1cc(CNc2ccc(-c3nc(C4CC4)no3)cn2)no1`, with -5.978%; and `CC(C)Sc1ncccc1C(=O)NCc1cccc(N(C)C)c1`, with 97.33%.
As for `Cc1nnsc1C(=O)N(C)Cc1nc(-c2ccccn2)no1`, the figure is -8.145%.
As for `COc1ccc2c(c1)CC(C1CCOCC1)N(C(=O)c1cnccn1)C2` (configuration not stated), the figure is 143.6%; as for `O=C(NC1CCC(O)CC1)c1cnc2c(cnn2C2CCCC2)c1` (configuration not stated), -3.379%; as for `O[C@@H]1CN(Cc2cc(Cl)cc3cccnc23)C[C@@H]1O`, 10.63%.
As for `Cc1cccc(NC(=O)N2Cc3c(CN(C)C)nn(C)c3C2)c1`, the “Percent Effect” value was determined as -10.1%.
Then `O=C(O)C(F)(F)F.O=C(c1ccncc1F)N1CCc2ncnc(C3CC3)c2CC1`, with 13.05%.
Then `CCCS(=O)(=O)c1ncc(CN2CCC(C)CC2)n1CC1CCCO1` (configuration not stated), with -5.004%; and `CS(=O)(=O)NCC(=O)N1CCCC1c1noc(C2CC2)n1` (configuration not stated), with -4.288%.
Then `Cc1ccc(NC(=O)CCC2CC2)cc1N1CCOC1=O`, with -7.551%; and `CC1c2cc(F)ccc2CCN1CCS(=O)(=O)C(C)C` (configuration not stated), with 14%; and `CNCc1ccc([C@@H]2CN(C(C)=O)C[C@H]2C(=O)N(C)C)cc1.Cl`, with 99.26%.
For `Cc1ccccc1CNC(=O)c1ccccc1-n1cnc(CN)c1`, the “Percent Effect” value amounted to 128.9%.
Then `O=C(NCCOc1ccc2c(c1)OCO2)C1CC(=O)N(CC2CC2)C1` (configuration not stated), with 4.084%; and `COc1c(C)cnc(CN2CCC(N(C)S(C)(=O)=O)CC2)c1C`, with 116.9%.
Turning to `COC1CCCN(C(=O)NCC(C)(C)SC)C1` (configuration not stated), the “Percent Effect” value is -6.562%.
Take `Cn1cc(CNS(=O)(=O)c2cc(F)ccc2F)cn1`: the “Percent Effect” value was found to be -25.59%.
